This is an account of results in PubChem BioAssay (EPA / NIEHS).

SMILES strings stand for the structures. Where “and” joins values, the source holds several entries; their conditions need not be identical. Equal entries are not always repeated. Calls of active or inactive are those of the source. The calls were made as follows: active = hit-call score of the fitted dose curve at least 0.9, where 1 is the maximum; inactive = score below 0.9.

Read-out in the experiment: Interleukin-1 alpha (IL1a), IL1A (gene 3552)
Description: BSK_BE3C_IL1a: BioMAP Diversity Plus: BE3C Assay for Interleukin-1 alpha (IL1a) Biomarker Activity (AID 2283016). Particulars: primary human bronchial epithelial cells; actives raise or lower the signal. As to the method:
BSK_BE3C is a cell-based, multiplexed-readout assay that uses bronchial epithelial cell, a human lung primary cell, with measurements taken at 24 hours after chemical dosing in a 96-well plate.BSK_BE3C_IL1a is an assay component measured in the BSK_BE3C assay. It measures IL-1a antibody related to regulation of gene expression using ELISA technology.Data from the assay component BSK_BE3C_IL1a was analyzed into 1 assay endpoint. This assay endpoint, BSK_BE3C_IL1a, was analyzed with bidirectional fitting relative to DMSO as the negative control and baseline of activity. Using a type of binding reporter, gain or loss-of-signal activity can be used to understand changes in the signaling as they relate to the gene IL1A. Furthermore, this assay endpoint can be referred to as a primary readout, because this assay has produced multiple assay endpoints where this one serves a signaling function. To generalize the intended target to other relatable targets, this assay endpoint is annotated to the cytokine intended target family, where the subfamily is interleukins.
The levels of cell surface (or secreted, indicated by the prefix "s") biomarker endpoints were measured by ELISA. Overt cytotoxicity to cells in confluent adherent cultures (all systems other than the BT system) was assessed by measuring total protein levels using sulforhodamine B (SRB) staining in parallel cultures at the time of biomarker measurements, indicated as SRB endpoints. For proliferation assays for adherent cell types, individual cell types are cultured at sub-confluence and relative cell numbers quantified by SRB staining at time points optimized for each system (48 h: 3C and CASM3C systems; 72 h: BT and HDF3CGF systems; 96 h: SAg system). SRB was performed by staining cells with 0.1% SRB after fixation with 10% TCA and reading wells at 560 nm.Viability and proliferation of PBMC (T cells) was quantified by Alamar Blue reduction for the SAg and BT systems. For PBMC viability (referred to as PBMC Cytotoxicity within the assay endpoint names), cells were plated (75,000/well in a 96-well plate) and then chemical samples added for 1 h before addition of activators, SEB and TSST-1 (20 ng/mL final concentration each). Cells were incubated for 90 h. Then, Alamar Blue (20 uL/well) (Invitrogen, Cat DAL1100) was added for 6 h, and the plates were read with a fluorescence microplate reader at 546/580 nm (excitation/emission). For PBMC proliferation, cells were plated and activated as above but incubated for only 16 h prior to addition of Alamar Blue. Plates were read after 6 h.
Turning to `COc1ccc(C(c2ccc(OC)cc2)C(Cl)(Cl)Cl)cc1`, the result was inactive. Still for that read-out and setting: the value for `Cc1cc(Cl)ccc1OCC(=O)O` was “inactive”; that for `O=C(O)COc1nc(Cl)c(Cl)cc1Cl` was “inactive”; that for `Oc1ccccc1-c1ccccc1` was “inactive”. Same read-out and setting: the value for `CCOP(=S)(OCC)SCn1c(=O)oc2cc(Cl)ccc21` was “inactive”; that for `COc1nc(C)nc(NC(=O)NS(=O)(=O)c2ccccc2Cl)n1` was “inactive”; that for `CCCCNC(=O)n1c(NC(=O)OC)nc2ccccc21` was “inactive”.

What is called AC50 is the concentration at which the activity in the assay is half-maximal. As to `C#CCOS(=O)OC1CCCCC1Oc1ccc(C(C)(C)C)cc1` (stereo not given), the AC50 was 30.3 µM (active).

On to `C=CCC1=C(C)C(OC(=O)C2C(C=C(C)C)C2(C)C)CC1=O` (stereo not given), for which the outcome was inactive. For `Fc1ccc(Oc2ccnc3cc(Cl)cc(Cl)c23)cc1`, the AC50 was 30.7 µM (active). The same measure, in the same setting: the value for `CCCCNC(=O)OCC#CI` was 33.7 µM (active) and 29.6 µM (active). Regarding `CCNc1nc(Cl)nc(NC(C)C)n1`, the outcome was inactive. On the same count and under the same terms, the value for `CC(C)(C)c1ccc(CSc2cnn(C(C)(C)C)c(=O)c2Cl)cc1` was “inactive”; that for `CCOC(=O)C(Cl)Cc1cc(-n2nc(C)n(C(F)F)c2=O)c(F)cc1Cl` (stereo not given) was “inactive”.

`CCCCOC(=O)c1ccccc1C(=O)OCCCC`: the result was inactive. Regarding `COC(=O)C(C)Oc1ccc(Oc2ccc(Cl)cc2Cl)cc1` (stereo not given), the result was inactive. The same measure, in the same setting: for `COC(=O)N(OC)c1ccccc1COc1ccn(-c2ccc(Cl)cc2)n1` the value was “inactive”; for `CC(C)Oc1cc(-n2nc(C(C)(C)C)oc2=O)c(Cl)cc1Cl`, “inactive”; for `N#Cc1cc(Br)c(O)c(Br)c1`, “inactive”. For `CC1COC(Cn2cncn2)(c2ccc(Oc3ccc(Cl)cc3)cc2Cl)O1` (stereo not given), the concentration at half-maximal activity (AC50) was 36 µM (active). As for `CCON=C(CC)C1=C(O)CC(c2c(C)cc(C)cc2C)CC1=O` (stereo not given), the outcome was inactive. Same read-out and setting: the value for `COc1nc(C)nc(NC(=O)NS(=O)(=O)c2ccccc2CCC(F)(F)F)n1` was “inactive”. The same measure, in the same setting: the value for `O=C(O)c1nc(Cl)ccc1Cl` was “inactive”. With `CCc1nn(C)c(C(=O)NCc2ccc(C(C)(C)C)cc2)c1Cl`, the AC50 was 20 µM (active). `CO/C=C(/C(=O)OC)c1ccccc1Oc1cc(Oc2ccccc2C#N)ncn1`: the result was inactive. As for `OC(c1ccc(Cl)cc1)(c1cncnc1)c1ccccc1Cl` (stereo not given), the result was inactive. `COc1nc(NC(C)C)nc(NC(C)C)n1`: the outcome was inactive. Same read-out and setting: the value for `COc1cnc(OC)n2nc(NS(=O)(=O)c3c(OCC(F)F)cccc3C(F)(F)F)nc12` was “inactive”. On the same count and under the same terms, the value for `C=CCC1=C(C)[C@@H](OC(=O)[C@@H]2[C@@H](C=C(C)C)C2(C)C)CC1=O` was “inactive”; that for `CCCCC(CC)COC(=O)c1ccccc1C(=O)OCC(CC)CCCC` (stereo not given) was “inactive”. The same measure, in the same setting: for `CS/C(C)=N/OC(=O)N(C)SN(C)C(=O)O/N=C(\C)SC` the value was “inactive”; for `Cc1ccc(-c2c(Cl)nc(C#N)n2S(=O)(=O)N(C)C)cc1`, “inactive”. Consider `N#CC(CCc1ccc(Cl)cc1)(Cn1cncn1)c1ccccc1` (stereo not given), for which the result was inactive. On the same count and under the same terms, the value for `O=C(Nc1ccccc1)Nc1ccnc(Cl)c1` was “inactive”; that for `CCOc1cc(Oc2ccc(C(F)(F)F)cc2Cl)ccc1[N+](=O)[O-]` was “inactive”. On the same count and under the same terms, for `COP(N)(=O)SC` (stereo not given) the value was “inactive”. Still for that read-out and setting: the value for `Cc1c(F)c(F)c(COC(=O)C2C(/C=C(\Cl)C(F)(F)F)C2(C)C)c(F)c1F` (stereo not given) was “inactive”. For `CC1=C(C(=O)Nc2ccccc2)SCCO1`, the result was inactive. `CCCN(CCC)c1c([N+](=O)[O-])cc(S(N)(=O)=O)cc1[N+](=O)[O-]`: the half-maximal activity concentration (AC50) was 39.6 µM (active) [middle of 4 runs]. With `CCCC1COC(Cn2cncn2)(c2ccc(Cl)cc2Cl)O1` (stereo not given), the outcome was inactive.
